# From the supplement of paper PMC12808144
# A number with no mark means an inactive call.
# Tested on: Mel-DCC-11-R
# Assay: cell viability relative to DMSO control (fraction of DMSO control); higher = less cytotoxic, active = 0.8 or less
# Conditions: 1 µM; 120 h; vemurafenib co-treatment 0 µM
# Method in brief: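 Patient-derived Mel-DCC-11, its resistant subline Mel-DCC-11-R (alone and with 8 µM of its selecting drug) and NHEM-hTERT immortalized melanocytes were exposed for 120 h to 315 approved anti-cancer drugs at 1 µM in duplicate. Luminescence was read with ATPlite 1step. Viability was normalised to vehicle controls and averaged over duplicates.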
row,Compound,cell viability
1,CC(=O)O[C@]1(C(C)=O)CC[C@H]2[C@@H]3CCC4=CC(=O)CCC4=C3[C@@H](c3ccc(N(C)C)cc3)C[C@@]21C [Ulipristal acetate],1.13
2,CCN1CCN(Cc2ccc(Nc3ncc(F)c(-c4cc(F)c5nc(C)n(C(C)C)c5c4)n3)nc2)CC1 [Abemaciclib],1.38
3,Nc1nc(F)nc2c1ncn2[C@@H]1O[C@H](COP(=O)(O)O)[C@@H](O)[C@@H]1O [Fludarabine Phosphate],1.07
4,N.N.O=C([O-])C[O-].[Pt+2] [Nedaplatin],1
5,O=c1cc(-c2ccc(O)cc2)oc2cc(O)cc(O)c12 [Apigenin],0.972
6,C[C@@H]1O[C@@H](OC[C@H]2O[C@@H](Oc3c(-c4ccc(O)c(O)c4)oc4cc(O)cc(O)c4c3=O)[C@H](O)[C@@H](O)[C@@H]2O)[C@H](O)[C@H](O)[C@H]1O [Rutin],1.01
7,O=C(O)C1CSCN1 (stereo not drawn) [Thioproline],0.893
8,CC(C)CN(C[C@@H](O)[C@H](Cc1ccccc1)NC(=O)O[C@H]1CCOC1)S(=O)(=O)c1ccc(N)cc1 [Amprenavir],0.854
9,CN(CCOc1ccc(CC2SC(=O)NC2=O)cc1)c1ccccn1.O=C(O)/C=C\C(=O)O (stereo not drawn) [Rosiglitazone maleate],0.97
10,COc1cccc2c1C(=O)c1c(O)c3c(c(O)c1C2=O)C[C@@](O)(C(=O)CO)C[C@@H]3O[C@H]1C[C@H](N)[C@H](O[C@H]2CCCCO2)[C@H](C)O1 [Pirarubicin],0.233 (active)
11,O=c1cc[nH]c(=O)[nH]1 [Uracil],0.875
12,COc1ccc2[nH]cc(CCNC(C)=O)c2c1 [Melatonine],0.786 (active)
13,CN(C)C/C=C/C(=O)Nc1cc2c(Nc3ccc(F)c(Cl)c3)ncnc2cc1O[C@H]1CCOC1 [Afatinib],1.09
14,CCN1CCN(Cc2ccc(Nc3ncc(F)c(-c4cc(F)c5nc(C)n(C(C)C)c5c4)n3)nc2)CC1.CS(=O)(=O)O [abemaciclib mesylate],1.8
15,CS(=O)(=O)O.Cc1ccc(NC(=O)c2ccc(CN3CCN(C)CC3)cc2)cc1Nc1nccc(-c2cccnc2)n1 [Imatinib Mesylate],0.94
16,S=c1nc[nH]c2nc[nH]c12 [Mercaptopurine],0.876
17,O=c1cc(O)c(Cl)c[nH]1 [Gimeracil],0.944
18,CNNCc1ccc(C(=O)NC(C)C)cc1.Cl [Procarbazine hydrochloride],1.04
19,CCOC(=O)[C@@H](N)Cc1ccc(-c2cc(O[C@H](c3ccc(Cl)cc3-n3ccc(C)n3)C(F)(F)F)nc(N)n2)cc1.O=C(O)CNC(=O)c1ccccc1 [Telotristat Etiprate],1.08
20,O=S(=O)([O-])CCS.[Na+] [Mesna],1.11
21,O=C(NC(Cc1cc(=O)[nH]c2ccccc12)C(=O)O)c1ccc(Cl)cc1 (stereo not drawn) [Rebamipide],0.995
22,Nc1ccc(F)cc1NC(=O)c1ccc(CNC(=O)/C=C/c2cccnc2)cc1 [Chidamide],1.34
23,O=c1[nH]c(=O)n([C@H]2C[C@H](O)[C@@H](CO)O2)cc1C(F)(F)F [Trifluridine],1.24
24,C#CCC(Cc1cnc2nc(N)nc(N)c2n1)c1ccc(C(=O)N[C@@H](CCC(=O)O)C(=O)O)cc1 (stereo partly drawn) [Pralatrexate],0.982
25,CC(=O)O.CC(C)C[C@H](NC(=O)[C@@H](COC(C)(C)C)NC(=O)[C@H](Cc1ccc(O)cc1)NC(=O)[C@H](CO)NC(=O)[C@H](Cc1c[nH]c2ccccc12)NC(=O)[C@H](Cc1cnc[nH]1)NC(=O)[C@@H]1CCC(=O)N1)C(=O)N[C@@H](CCCN=C(N)N)C(=O)N1CCC[C@H]1C(=O)NNC(N)=O [Goserelin acetate],0.927
26,O=C(O)CCc1nc2ccccc2[nH]1 [Procodazole],1.09
27,CS(=O)(=O)c1ccc(C(=O)Nc2ccc(Cl)c(-c3ccccn3)c2)c(Cl)c1 [Vismodegib],0.807
28,Oc1ccc(/C=C/c2cc(O)cc(O)c2)cc1 [Resveratrol],0.914
